# TIM10 inh: inhibits growth of TIM10 yeast strain. S. cerevisiae TIM10 strain growth, BacTiter-Glo luminescence, 24 h. inhibition, % at 10 µM. actives 1.4% (n = 330,000). AID 463195;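 active = inhibition of 40% or more at the single tested concentration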;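 note: wild-type TIM10 isogenic control strain grown at permissive 25 °C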
# Mot1-301 SUMO: inhibitors of SUMOylation pathway: yeast Mot1-301 growth rescue; S. cerevisiae Mot1-301 growth rescue, ATP luminescence, 38.5C; percent above DMSO median, 100 means doubled; growth rescue, % at 18.8 µM; actives 1% (n = 320,000);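 active = every valid replicate shows activation above 250% relative to neutral control wells; inactive = the rest, any valid replicate at or below 250%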;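 note: OY570 slx delta 5 strain wells were the positive control but not used for scaling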
# tim10-1 inh: inhibits growth of tim10-1 mutant yeast; S. cerevisiae tim10-1 ts strain growth, BacTiter-Glo, 24 h; inhibition, % at 20 µM; actives 2.2% (n = 330,000); AID 463190;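 active = inhibition of at least 40%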;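 note: mutant grown at 25 °C; 0% = DMSO wells with yeast and 100% = wells holding no yeast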
# tim23-1 inh: growth inhibitors of tim23-1 mutant yeast; S. cerevisiae tim23-1 growth, BacTiter-Glo luminescence, 24 h; inhibition, % at 20 µM; actives 1.3% (n = 330,000); AID 463212;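 active = growth inhibition of the mutant yeast at or above 50%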;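 note: temperature-sensitive mutant grown at 25 °C; plate controls were DMSO-treated mutant yeast for no effect and medium wells lacking yeast for full effect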
# PfHsp90 set2: reduces growth (ATP signal) of yeast expressing P. falciparum Hsp90. S. cerevisiae expressing PfHsp90, BacTiter-Glo ATP, 48 h; yeast lacking PDR1 and PDR3 efflux regulators. inhibition, % at 9.4 µM. actives 0.32% (n = 310,000). AID 504621;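 active = every replicate shows inhibition above about 80%, whatever the replicate mean, limit read from the data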;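 note: 0% = DMSO neutral controls and 100% = 20 µM radicicol positive controls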
# Active calls of the source: *; / = no result given; ! = a repeat was not active. Hits are enriched below; roughly 4.4% of the tested compounds scored in any of these assays.
SMILES,TIM10 inh,Mot1-301 SUMO,tim10-1 inh,tim23-1 inh,PfHsp90 set2
CN(CCO)c1cnccn1,-2.3,580.4*,21.8,2.4,-19.2
COc1ccc(C(=O)NCCc2cnc[nH]2)cc1OC,3.8,282.2*,1.2,0.1,0.4
CC(N)C12CC3CC(CC(C3)C1)C2 (centres undefined),2.0,328.7*!,-4.0,9.8,-14.2
COc1ccc(C(C)(C)C)cc1NC(=O)c1ccccc1-n1cnnn1,-1.0,2.7,1.9,10.2,/
CN1CCC2(CC1)N=C(c1ccc(F)cc1)C(=S)N2C(=O)c1ccccc1,-10.5,13.0,1.2,2.2,7.8
Cc1ccc(CNC(=O)CCCn2nc(C)n3ccnc3c2=O)cc1,-0.3,-3.0,-4.5,13.6,0.1
COc1ccc2ccccc2c1/C=N/NC(=S)Nc1cc(S(=O)(=O)N2CCOCC2)ccc1N1CCOCC1,-3.0,-6.9,27.0,28.1,-23.2
Cn1cccc1/C=C(\C#N)C(N)=S,6.5,-8.4,-17.0,2.6,0.5
COc1ccc([N+](=O)[O-])cc1N(CC(=O)N1CCCC1)S(C)(=O)=O,3.8,354.8*,7.5,3.8,6.3
COCCNC(=S)Nc1cc2oc3ccccc3c2cc1OC,1.8,-12.7,18.1,28.9,13.7
O=C(Nc1ccc(S(=O)(=O)Nc2ncccn2)cc1)c1ccc(N2CCCC2=O)cc1,-4.5,110.9,0.6,-3.1,-12.3
CCOC(=O)Cc1csc(NC(=S)NC(=O)c2ccc(C)cc2)n1,23.8,5.8,16.7,-5.9,15.2
Fc1ccc2cc(-c3ccsc3)ncc2c1,7.5,282.4*,5.1,34.0,-14.8
COc1ccc(/C=C(\NC(=O)c2ccccc2)C(=O)NCc2cccnc2)cc1,-14.8,269.9*,10.0,13.3,8.4
NS(=O)(=O)c1cc2c(cc1Cl)NC(C1C[C@H]3C=C[C@@H]1C3)NS2(=O)=O (some centres undefined),7.1,562.8*!,14.3,5.6,-7.1
Cc1cc(C)n(-c2ccc(C(=O)OC(C)C)cc2)n1,-13.3,2.5,-5.9,2.5,0.7
COC(=O)C(C(=O)OC)C(C[N+](=O)[O-])c1ccc(OC)c(OC)c1 (centres undefined),1.1,37.2,-0.7,10.0,/
Cc1ccc(C)c(NC(=O)C(NCC(C)(C)N2CCOCC2)c2ccccc2)c1 (centres undefined),12.0,767.1*,14.7,16.5,2.2
Cc1cccc(NC(=O)c2cccc(NC3=NC4CS(=O)(=O)CC4S3)c2)c1 (centres undefined),-2.7,-7.8,-15.0,-2.9,2.0
CCOC(=O)c1c(N)sc2c(NC(C)=O)cccc12,27.2,16.6,-4.7,15.0,7.5
O=C(/C=C/c1ccccc1[N+](=O)[O-])Oc1ccccc1,11.7,-3.9,3.7,17.2,/
CN(C)c1ncnc2c1ncn2C1OC(CO)C(O)C1O (centres undefined),-14.4,277.2*,-4.4,4.1,12.7
COc1ccc(C)cc1N=Nc1ccc(O)c2ncccc12,/,/,/,/,108.9*
O=C(Nc1cccc(S(=O)(=O)Nc2ccc(Cl)cc2)c1)c1ccccn1,6.3,7.7,-4.3,47.6,1.5
N#CCc1ccc(Oc2ncccn2)cc1,-3.2,356.5*,12.2,0.7,-13.7
SMILES,TIM10 inh,Mot1-301 SUMO,tim10-1 inh,tim23-1 inh,PfHsp90 set2
Cc1ccc(NS(=O)(=O)c2ccc3c(c2)n(C)c(=O)n3C)c(C)c1,-1.1,355.2*,-3.5,4.9,-10.0
CCC(C)Nc1nc(Cl)nc(NCCOc2ccccc2)n1 (centres undefined),14.4,-16.0,29.6,23.0,11.0
COc1ccccc1/C=C/C(=O)Nc1ccc(S(=O)(=O)Nc2cc(C)nc(C)n2)cc1,13.2,351.1*,-3.1,10.9,8.1
CCOC(=O)/C(=C\c1cccnc1)C(=O)c1cc(C(C)=O)c(Nc2ccccc2)s1,27.5,/,14.2,46.8,103.3*
CSc1cccc(CN2CCC(CO)(Cc3ccccc3)CC2)c1,-21.9,459.4*,-5.0,-1.4,12.9
Cc1cc(C)c(NC(=O)CNC(=O)COC(=O)/C=C/c2cccs2)c(C)c1,-5.5,-9.6,2.8,-0.4,-10.9
COc1ccc(-c2nn(-c3ccccc3)cc2C(=O)N2CCN(S(=O)(=O)c3cccc(F)c3)CC2)cc1,36.9,-30.6,21.3,14.8,104.9*
CCCCNc1c(-c2ccc(SC(C)CC)cc2)nc2cnccn12 (centres undefined),-21.0,1.3,-21.7,36.3,107.1*
Cc1ccc(O)c(C2=NNC(c3ccc(Cl)cc3)C2)c1 (centres undefined),19.7,25.8,23.3,31.4,-19.2
O=C(CC(Cc1ccccc1)C(=O)O)Nc1ccc(Cl)c(Cl)c1 (centres undefined),-2.6,-21.2,-11.7,2.2,7.6
O=Nc1c(O)c2ccccc2c2ccccc12,/,664.0*,/,/,110.6*
NC(=O)c1cc2c(s1)-c1cc(Cl)ccc1SC2,34.2,351.1*,36.4,37.2,10.8
CC1=CC(C)(C)Nc2ccc(OC(=O)c3ccco3)cc21,14.1,21.8,22.9,30.3,13.9
O=C(Nc1cccc(F)c1)Nc1ccnn1C1CCN(C(=O)c2cscn2)CC1,8.7,-7.2,-4.4,11.4,24.4
COc1ccc(CNC(=O)COC(=O)c2cc(-c3ccc(Cl)s3)nc3ccccc23)cc1,1.0,276.1*,15.8,-10.8,-18.6
CCCCCCCCOC(=O)c1cc([N+](=O)[O-])c(Sc2ncnc3nc[nH]c23)c([N+](=O)[O-])c1,/,/,/,/,106.5*
COc1ccc(-c2csc3ncn(-c4ccc(C)cc4)c(=O)c23)cc1OC,34.9,-8.9,32.4,35.7,-10.4
COc1ccc(CCNC(=O)C2CCN(C(=O)c3ccc([N+](=O)[O-])cc3)CC2)cc1,-5.4,314.1*,14.6,5.9,30.6
CN(C)c1ccnc(Oc2ccc(C(C)(C)C)cc2)c1C#N,19.3,355.6*,16.9,26.9,-7.7
COc1cc(NC(=O)C/C(C)=N/NC(=O)C2CCCCC2)c(OC)cc1Cl,16.1,-4.3,4.9,24.7,26.1
CCOC(=O)[C@@H]1CSCCS(=O)(=O)N1Cc1ccccc1Br,/,/,/,/,-9.7
Cc1ccc(S(=O)(=O)Nc2cccc(C(=O)NCC3(N4CCCCC4)CCCCC3)c2)cc1F,-8.4,99.4,-14.1,-7.6,-28.3
Cc1c(CCCl)c(Cl)n2c(nc3ccccc32)c1C#N,/,/,/,/,102.7*
COc1ccc(CC(=O)NNC(=O)c2cc(Cl)ccc2OC)cc1,-7.6,/,-9.3,-6.9,1.0
O=c1[nH]c2cc(Br)cnc2nc1/C=C(\O)c1ccc(F)cc1,6.9,338.4*,5.8,-1.7,-51.2
O=C(COc1ccc(Cl)cc1)NC1=NN(c2ccccc2)C(=O)C1,6.1,-11.9,22.7,22.5,124.8*
CCN(CC)C(=O)Cn1c(=O)oc2ccccc21,-24.4,389.1*,-29.1,-2.9,-19.9
